Active and inactive are the calls of the source.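 Rule for the calls, unless noted: active = inhibition of the reporter signal at or above 50%; inactive = inhibition below 50%.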
Legend:
[1] = inhibitors of TNFa-induced NFkB p65 translocation, primary screen, imaging, HUVEC, MLSMR starter and 10KST1 sets (AID 438;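 active = inhibition above 20% together with a positive visual image hit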;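 note: compound added about 3h40 before a 20 min TNFalpha stimulation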;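 for inhibition: signal is the nuclear over cytoplasmic p65 intensity ratio per well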); conditions: HUVEC TNFa-induced p65 nuclear translocation; cell count: measured here: nuclei count (cytotoxicity indicator), at 2.08 µM; inhibition: at 2 µM, stronger effect = higher value, 0% TNFa-plus-vehicle, 100% no-TNFa wells
[2] = reduction of polyQ htt aggregates in cells – imaging, exon1htt(103Q)mCFP cells, high-content imaging, primary screen (AID 483;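 active = visual image review flags a hit and inhibition of aggregation exceeds 20%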;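 note: compound exposure lasted 3 days before fixation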;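 for nuclei count: percent of the per-plate median nuclei count of sample wells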); conditions: exon1htt(103Q)mCFP cell line, aggregate imaging, at 2 µM; inhibition of aggregation: stronger effect = higher value; nuclei count: measured here: cell count, toxicity
[3] = endothelial E-selectin expression blockers – imaging, HUVEC, immunofluorescence, MLSMR starter and 10KST1 sets, primary screen (AID 487;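 active = visually confirmed hit in the image check and inhibition above 20%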;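 for inhibition: signal is fraction of cell area covered by stained E-selectin grains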;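 for nuclei count: 100% = median nuclei count of all wells on the same plate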); conditions: HUVEC TNFalpha-induced E-selectin immunofluorescence imaging, at 2 µM; inhibition: stronger effect = higher value; nuclei count: measured here: cell number, toxicity
[4] = target: Voltage-gated potassium channel subunit beta-2 (Rattus norvegicus) (UniProt P62483); test: inhibitors of rat Kvbeta2 reductase activity – biochemical, NADPH fluorescence, primary screen (AID 622;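 active = fluorescence slope higher than the sample average by over 3 SD, cut at about -0.22 in these data, passing the limit was not always enough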;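 note: slope of raw intensity against log time taken from 70 to 1610 s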); conditions: recombinant KvBeta, 4-cyanobenzaldehyde reduction, at 10 µM, stronger effect = higher value
Voltage-gated potassium channel subunit beta-2 (Rattus norvegicus), sequence (P62483 whole entry, looked up): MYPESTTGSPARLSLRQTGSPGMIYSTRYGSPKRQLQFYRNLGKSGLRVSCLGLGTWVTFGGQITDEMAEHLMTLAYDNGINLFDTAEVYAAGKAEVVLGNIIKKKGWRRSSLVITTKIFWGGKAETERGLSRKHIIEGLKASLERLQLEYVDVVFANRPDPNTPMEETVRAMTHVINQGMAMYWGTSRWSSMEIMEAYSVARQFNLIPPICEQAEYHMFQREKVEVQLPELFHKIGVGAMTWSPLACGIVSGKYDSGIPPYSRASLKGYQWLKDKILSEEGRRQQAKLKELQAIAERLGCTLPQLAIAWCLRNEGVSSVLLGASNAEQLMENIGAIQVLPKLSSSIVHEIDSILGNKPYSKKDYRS

[5] = target: Voltage-gated potassium channel subunit beta-2 (Rattus norvegicus) (UniProt P62483); test: enhancers of rat Kvbeta2 NADPH turnover – biochemical, NADPH fluorescence, primary screen (AID 623;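 active = NADPH fluorescence slope more negative than the mean of all samples by about 3 SD, 99.7% confidence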;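 note: fluorescence intensity change per second fitted from 20 to 320 s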); conditions: Recombinant KvBeta, NADPH fluorescence decrease slope, 10 min; at 10 µM; stronger effect = lower value
[6] = target: Alpha-2C adrenergic receptor (Homo sapiens) (UniProt P18825); test: compounds altering alpha2C-coupled GIRK flux – cell-based, HEK293 alpha2C/GIRK1/2, thallium flux, primary screen (AID 624;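 active = fluorescence slope after compound addition differing from the mean of all screened samples at 99.7% confidence, in either direction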;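 note: slope of fluorescence ratio to pre-addition baseline per second over 15 to 24 s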); conditions: thallium flux BTC fluorescence, at 10 µM, actives lie on both sides
Alpha-2C adrenergic receptor (Homo sapiens), sequence (P18825 whole entry, looked up): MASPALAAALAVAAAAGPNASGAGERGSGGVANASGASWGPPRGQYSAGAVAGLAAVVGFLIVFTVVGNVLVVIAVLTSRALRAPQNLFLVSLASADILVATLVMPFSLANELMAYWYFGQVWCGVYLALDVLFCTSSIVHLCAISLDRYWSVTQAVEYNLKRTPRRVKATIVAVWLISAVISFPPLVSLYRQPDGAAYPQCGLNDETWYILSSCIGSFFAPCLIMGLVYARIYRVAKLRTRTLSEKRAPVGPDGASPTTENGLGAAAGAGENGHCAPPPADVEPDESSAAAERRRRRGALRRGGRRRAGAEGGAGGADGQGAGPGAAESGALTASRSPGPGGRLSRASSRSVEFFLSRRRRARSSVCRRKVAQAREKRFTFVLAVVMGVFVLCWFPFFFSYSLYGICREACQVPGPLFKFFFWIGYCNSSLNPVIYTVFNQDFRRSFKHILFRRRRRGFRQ

[7] = blockers of RIG-like receptor reporter activation – cell-based, Sendai virus stimulus, luciferase, 10K MLSCN set, TLR/RLR signaling modifier project, primary screen (AID 602276;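 active = inhibition at or above 50% at 10 µM; inactive = inhibition below 50%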;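 note: firefly luciferase from ISG56 promoter only with Renilla not read in this screen; 0% = Sendai virus plus DMSO and 100% = medium plus DMSO without virus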); conditions: HEK293 RL24 IRF3 luciferase reporter, at 10 µM, stronger effect = higher value
[8] = TLR3 IRF3 reporter activation blockers – cell-based, poly I:C stimulus, luciferase, 10K MLSCN set, primary screen (AID 602277); conditions: HEK293-TLR3 RL24 IRF3 luciferase reporter, at 10 µM, stronger effect = higher value

SMILES: CCN1CCN(c2nc3c(c(=O)n(C)c(=O)n3C)n2CCSc2ncccn2)CC1
- cell count [1]: 295
- inhibition [1]: -0.5% (inactive)
- inhibition of aggregation [2]: -7.5% (inactive)
- nuclei count [2]: 97.8%
- inhibition [3]: -130% (inactive)
- nuclei count [3]: 116%
- fluorescence slope [4]: -0.506 (inactive)
- NADPH fluorescence slope [5]: -9.3e-06 (inactive)
- slope [6]: 0.00522 (inactive)
- inhibition [7]: 0.292% (inactive)
- inhibition [8]: 13% (inactive)

SMILES: COc1ccc(CNC(=O)CCc2nc(-c3ccccc3F)no2)c(OC)c1
- cell count [1]: 354
- inhibition [1]: 1.7% (inactive)
- inhibition of aggregation [2]: 19.9% (inactive)
- nuclei count [2]: 98%
- inhibition [3]: 37.2% (inactive)
- nuclei count [3]: 86.3%
- fluorescence slope [4]: -0.378 (inactive)
- NADPH fluorescence slope [5]: -2e-05 (inactive)
- slope [6]: 0.00384 (inactive)
- inhibition [7]: 8.05% (inactive)
- inhibition [8]: 0.538% (inactive)

SMILES: Cc1cccc(-n2c(SCc3cc(=O)n4ccsc4n3)nc3ccccc32)c1
- cell count [1]: 439
- inhibition [1]: 5.1% (inactive)
- inhibition of aggregation [2]: -3.6% (inactive)
- nuclei count [2]: 97.1%
- inhibition [3]: -73.8% (inactive)
- nuclei count [3]: 112%
- fluorescence slope [4]: -0.525 (inactive)
- NADPH fluorescence slope [5]: 1.8e-05 (inactive)
- slope [6]: 0.00495 (inactive)
- inhibition [7]: -11% (inactive)
- inhibition [8]: -9.49% (inactive)

SMILES: CCn1cc(C(=O)OCc2ccc(F)cc2)c(=O)c2ccc(C)nc21
- cell count [1]: 360
- inhibition [1]: 0.4% (inactive)
- inhibition of aggregation [2]: -17.1% (inactive)
- nuclei count [2]: 102%
- inhibition [3]: -16.9% (inactive)
- nuclei count [3]: 98%
- fluorescence slope [4]: -0.428 (inactive)
- NADPH fluorescence slope [5]: -2.4e-05 (inactive)
- slope [6]: 0.00561 (inactive)
- inhibition [7]: 11.6% (inactive)
- inhibition [8]: -3.06% (inactive)

SMILES: O=C(Cc1cccs1)Nc1ccccc1NC(=O)Cc1cccs1
- cell count [1]: 323
- inhibition [1]: -1.4% (inactive)
- inhibition of aggregation [2]: 16.2% (inactive)
- nuclei count [2]: 82.6%
- inhibition [3]: 7.1% (inactive)
- nuclei count [3]: 88.2%
- fluorescence slope [4]: -0.366 (inactive)
- NADPH fluorescence slope [5]: -7.6e-05 (inactive)
- slope [6]: 0.00795 (inactive)
- inhibition [7]: 9.79% (inactive)
- inhibition [8]: 34.9% (inactive)

SMILES: Cc1ccccc1-c1nc(CS(=O)(=O)CC(=O)NCc2ccccc2)c(C)o1
- cell count [1]: 642
- inhibition [1]: 2.8% (inactive)
- inhibition of aggregation [2]: -36.7% (inactive)
- nuclei count [2]: 75.5%
- inhibition [3]: 16.5% (inactive)
- nuclei count [3]: 106%
- fluorescence slope [4]: -0.532 (inactive)
- NADPH fluorescence slope [5]: -2.1e-05 (inactive)
- slope [6]: 0.00661 (inactive)
- inhibition [7]: 9.9% (inactive)
- inhibition [8]: 24.3% (inactive)

SMILES: COc1ccc(C2(C(=O)Nc3cc(C)on3)CCOCC2)cc1
- cell count [1]: 312
- inhibition [1]: 0.4% (inactive)
- inhibition of aggregation [2]: 10.1% (inactive)
- nuclei count [2]: 108%
- inhibition [3]: -51.8% (inactive)
- nuclei count [3]: 134%
- fluorescence slope [4]: -0.388 (inactive)
- NADPH fluorescence slope [5]: -4.8e-05 (inactive)
- slope [6]: 0.00489 (inactive)
- inhibition [7]: 13.8% (inactive)
- inhibition [8]: 5.89% (inactive)

SMILES: CC1Cc2ccccc2N1C(=O)CSc1nnc2n1C(C)(C)Cc1ccccc1-2 (configuration not stated)
- cell count [1]: 247
- inhibition [1]: -0.2% (inactive)
- inhibition of aggregation [2]: 21.8% (inactive)
- nuclei count [2]: 84.2%
- inhibition [3]: 5.5% (inactive)
- nuclei count [3]: 69.7%
- fluorescence slope [4]: -0.434 (inactive)
- NADPH fluorescence slope [5]: 2.5e-05 (inactive)
- slope [6]: 0.00483 (inactive)
- inhibition [7]: 5.38% (inactive)
- inhibition [8]: -63.7% (inactive)

SMILES: COC(=O)Cn1c2ccccc2c2nc(C)sc21
- cell count [1]: 350
- inhibition [1]: 11.4% (inactive)
- inhibition of aggregation [2]: -14.3% (inactive)
- nuclei count [2]: 106%
- inhibition [3]: -59.3% (inactive)
- nuclei count [3]: 125%
- fluorescence slope [4]: -0.439 (inactive)
- NADPH fluorescence slope [5]: 7e-06 (inactive)
- slope [6]: 0.00472 (inactive)
- inhibition [7]: -14.8% (inactive)
- inhibition [8]: -8.31% (inactive)

SMILES: NC(=O)C1CCN(C(=O)c2cc3n(n2)C(C(F)(F)F)CC(c2ccco2)N3)CC1 (configuration not stated)
- cell count [1]: 537
- inhibition [1]: -5.4% (inactive)
- inhibition of aggregation [2]: 2.5% (inactive)
- nuclei count [2]: 93.4%
- inhibition [3]: -83.5% (inactive)
- nuclei count [3]: 100%
- fluorescence slope [4]: -0.543 (inactive)
- NADPH fluorescence slope [5]: 1.2e-05 (inactive)
- slope [6]: 0.00594 (inactive)
- inhibition [7]: 18.6% (inactive)
- inhibition [8]: 24.2% (inactive)

SMILES: Cc1occc1C(=O)N1CCN(c2ncccn2)CC1
- cell count [1]: 347
- inhibition [1]: -12.5% (inactive)
- inhibition of aggregation [2]: 5% (inactive)
- nuclei count [2]: 102%
- inhibition [3]: -117% (inactive)
- nuclei count [3]: 101%
- fluorescence slope [4]: -0.356 (inactive)
- NADPH fluorescence slope [5]: 6.9e-06 (inactive)
- slope [6]: 0.00583 (inactive)
- inhibition [7]: -8.62% (inactive)
- inhibition [8]: 4.37% (inactive)

SMILES: O=C(C(Cc1ccccc1)n1cccc1)N1CCCCCC1 (configuration not stated)
- cell count [1]: 690
- inhibition [1]: -1.6% (inactive)
- inhibition of aggregation [2]: 8.2% (inactive)
- nuclei count [2]: 104%
- inhibition [3]: -42.3% (inactive)
- nuclei count [3]: 115%
- fluorescence slope [4]: -0.517 (inactive)
- NADPH fluorescence slope [5]: -1.7e-05 (inactive)
- slope [6]: 0.00572 (inactive)
- inhibition [7]: 3.28% (inactive)
- inhibition [8]: 25.3% (inactive)
